# Laboratory results from PubChem BioAssay AID594 (National Center for Advancing Translational Sciences (NCATS), 2007).
# The whole screen tested about 59,000 compounds, of which about 30 (0.05%) were called active. Rule as the data show it: active = max dye-equivalent concentration above about 11 nM; inconclusive = between about 1.1 nM and that limit; inactive = weaker than that. The entries come from a sample that favours actives as a whole.
# Test: qHTS Assay for Spectroscopic Profiling in Rhodamine Spectral Region
# Details: Rhodamine-region fluorescence, 547/598 nm, Tris buffer; active compounds read high
# Excerpt: NIH Molecular Libraries Screening Centers Network [MLSCN] NIH Chemical Genomics Center [NCGC] […] Occasionally, the artifactual effect may originate from the compound#s own spectral or other biophysical properties which generally tend to track its assay concentration. Pre-screening/profiling the library with respect to the compounds# spectral properties should help one exclude false positives early on. While the most informative fluorescent profiling data set is obtained by performing a full excitation and emission scan of each well by using a monochromator-based plate reader, such an approach is practical only on a very limited scale as scanning each well requires long time. An alternative approach, applied here, is to perform plate reader scans using selected excitation and emission wavelength pairs to generate a multidimensional relational database that correlates compound concentration and the respective relative fluorescence intensity at a given wavelength set. A standard curve of rhodamine present on each plate as six-point concentration series, was used to compute a normalized fluorescence response, termed dye-equivalent concentration, for each compound at each concentration.
# NCGC Assay Protocol Summary: Buffer: 100 mM Tris buffer, pH 8.0 Dye standard plate: The wells in columns 1 through 4 of a Kalypsys polypropylene 1536-well compound plate were filled with standard solutions of fluorophore corresponding to the spectral region of interest. Solutions of rhodamine were placed in the following wells: E1, F1: 3 mM, E2, F2: 300 uM, E3, F3: 30 uM, E4, F4: zero (DMSO), G1, H1: 3 uM, G2, H2: […], G3, H3: 300 nM, G4, H4: zero (DMSO). Assay Steps: Six uL of buffer were dispensed to 1536-well Greiner black plates. Compounds and dye standards (23 nL) were transferred via Kalypsys PinTool. The plates were incubated for 15 min at room temperature, and then read on ViewLux (Perkin-Elmer) High-throughput CCD imager using 547 nm and 598 nm excitation and emission filter set. Keywords: NIH Roadmap, MLSCN, MLI, MLSMR, qHTS, NCGC, Rhodamine , Fluorescent Profiling.
row,Compound,max dye-equivalent concentration
1,CC(=O)c1c(C)c[nH]c1C,inactive
2,CC1CC(c2ccccc2)n2nc(NC(=O)c3cccs3)nc2N1 (stereo unspecified),inactive
3,CC(C)OC(=O)C(C#N)c1nc2ccccc2nc1N1CCN(Cc2ccccc2)CC1 (stereo unspecified),inactive
4,Cc1cccc(N=C2NC(=O)CS2)c1C,inactive
5,CCNS(=O)(=O)c1ccc(NC(=O)Nc2cccc(C(F)(F)F)c2)cc1,inactive
6,CCOc1ccc(NCCC(=O)c2ccc3c(c2)OCO3)cc1,inactive
7,CCN1CCN(C(=O)c2ccccc2N(C)S(=O)(=O)c2ccc(C)cc2)CC1,inactive
8,Cc1cccc(N2CCN(C(=O)C3CCN(S(=O)(=O)c4cnc[nH]4)CC3)CC2)c1C,inactive
9,Clc1ccc(Nc2nc(-c3cccs3)cs2)nc1,inactive
10,O=C1OC(NC(=O)c2ccccc2)C(N2CCOCC2)=C1Cl (stereo unspecified),inactive
11,COc1cc(Cl)c(C)cc1NC(=O)CSc1nnc(-c2cccnc2)n1Cc1ccco1,inactive
12,CCC(c1nnnn1Cc1ccccc1)N(Cc1cc2cc(OC)ccc2[nH]c1=O)CC1CCCO1 (stereo unspecified),inactive
13,Cc1ccsc1C(C(=O)NC1CCCCC1)N(C(=O)Cc1cccs1)C1CC1 (stereo unspecified),inactive
14,O=C(Nc1nc2cc3c(cc2s1)OCCO3)c1cccc(S(=O)(=O)N2CCOCC2)c1,inactive
15,CCOC(=O)c1cc2cc(C)ccc2[nH]1,inactive
16,Cc1cc(=O)cc(C)[nH]1,inactive
17,CC(C)C(=O)N1CCN(CCN=CC2=C(O)CC(c3ccco3)CC2=O)CC1 (stereo unspecified),inactive
18,CCOC(=O)Cc1c(C)nc2c(C#N)c(C)nn2c1C,inactive
19,Cn1c(=O)c2c(nc(N3CCCCCC3)n2CC(O)COc2ccc(Cl)cc2)n(C)c1=O (stereo unspecified),inactive
20,CCNc1ncc2ncc(=O)n(Cc3cccc(OC)c3)c2n1,inactive
21,CCn1c(=O)cc(OCC(=O)NCCCN2CCN(c3cccc(Cl)c3)CC2)c2ccccc21,inactive
22,Cc1ccc(Cn2nnc3c(=O)n(CC(=O)N4CCCCC4)cnc32)cc1,inactive
23,OCc1n[nH]c(CO)n1,inactive

row,Compound,max dye-equivalent concentration
1,CCC(=O)Nc1ccccc1N1CCN(S(C)(=O)=O)CC1,inactive
2,O=C(CSc1nnc(-c2ccccc2)o1)N1CCOCC1,inactive
3,O=C(CSc1nc2cc3c(cc2c(=O)n1CCC1=CCCCC1)OCO3)NCc1ccco1,inactive
4,CCc1ccccc1NC(=O)CSc1nnc([C@@H](NC(=O)OC(C)(C)C)C(C)CC)o1 (stereo partly specified),inactive
5,COCCNC(=O)CSc1nc2c(n1-c1ccccc1)CCCC2,inactive
6,COc1ccc(C2C(C(=O)N3CCN(c4ccc(OC)cc4)CC3)c3ccccc3C(=O)N2C)cc1 (stereo unspecified),inactive
7,COc1ccc2c(c1)CCc1c(C(=O)N3CCc4ccccc4C3)noc1-2,inactive
8,CCOC(=O)COc1ccc(Cl)cc1C1NC(=O)NC(C)=C1C(C)=O (stereo unspecified),inactive
9,COc1ccc(Cl)cc1S(=O)(=O)Nc1cccc(C(=O)O)c1,inactive
10,O=C(CN1CCN(c2ccccn2)CC1)NCc1cccs1,inactive
11,O=C(c1cc(C(F)(F)F)cc(C(F)(F)F)c1)N1CCC[C@@]2(CCN(c3ccccn3)C2)C1,inactive
12,COc1ccc(CNC(=O)c2c(C)cc(=O)oc2C)cc1OC,inactive
13,CCOC(=O)CSc1nncc2ccc(OC)c(OC)c12,inactive
14,Nc1nonc1-c1noc(-c2ccc(Br)o2)n1,inactive
15,CC(=O)O[C@]1(C(C)=O)CC[C@@H]2[C@@H]3C=C(C)C4=CC(=O)CC[C@@]4(C)[C@H]3CC[C@]21C,inactive
16,FC(F)(F)c1ccccc1-c1cc(NCc2ccccc2)ncn1,inactive
17,Cn1c(=S)c2[nH]c(SCCCc3ccccc3)nc2n(C)c1=O,inactive
18,COCCn1c(=O)c(C)nc2cnc(N(C)C)nc21,inactive
19,Cc1oc(-c2cccc(Cl)c2)[n+]([O-])c1C,inactive
20,O=C(c1cnccn1)N1CCC2(CCCN(Cc3ccccc3)C2)CC1,inactive
21,CC(C)C(c1nnnn1CCc1ccccc1)N1CCN(C(=O)c2ccco2)CC1 (stereo unspecified),inactive
22,CC1=Nn2c(nnc2-c2ccccc2)SC1,inactive
23,Cn1c(=O)c2c(ncn2CC(=O)N2CCN(c3ccccc3)CC2)n(C)c1=O,inactive

row,Compound,max dye-equivalent concentration
1,c1ccc2c(CNn3cnnc3)cccc2c1,inactive
2,Cc1ccc2nc(NCCCNC(=O)c3cnccn3)c(C#N)cc2c1,inactive
3,Cc1[nH]c(N)nc(=S)c1CCCNc1ccccc1,inactive
4,O=C(O)[C@@H](O)Cc1ccccn1,inactive
5,CCCCCOC(=O)NCCOC(=O)Nc1ccc(C(=O)OCC)cc1,inactive
6,CC1=NCCN1S(=O)(=O)c1ccc(Br)c(C)c1,inactive
7,S=c1[nH]nc(SCc2ccccc2Cl)c2[nH]cnc12,inactive
8,CCOC(=O)CN1CC23C=CC(O2)C(C(=O)Nc2ccc(F)cc2)C3C1=O (stereo unspecified),inactive
9,CN(c1ccc(C(=O)N2CCc3ccccc3C2)cc1)S(C)(=O)=O,inactive
10,O=c1[nH]c(-c2cccs2)nc2ccccc12,inactive
11,COc1ccc2[nH]c3c(=O)n(Cc4ccco4)cnc3c2c1,inactive
12,COc1ccc2oc(=O)c(C(=O)N3CCN(c4ccccc4F)CC3)cc2c1,inactive
13,O=C(c1csnn1)N1CCC[C@@]2(CCN(c3cccc(-c4ccccc4)c3)C2)C1,inactive
14,Oc1ccc(Cn2cc[nH]c2=S)cc1,inactive
15,O=C(CNS(=O)(=O)c1cccc(C(F)(F)F)c1)Nc1ccccc1F,inactive
16,CCCCSc1nnc(-c2ccc(NC(=O)CC)cc2)n1C,inactive
17,CCOC(=O)CSc1nc2c(sc(=S)n2CCc2ccccc2)c(=O)n1Cc1ccco1,inactive
18,O=c1c(-c2ccc(F)cc2)nc2cnc(N3CCOCC3)nc2n1-c1ccccc1,inactive
19,CCOC(=O)N1CCN(C(=O)c2cc3c(ccc4ccccc43)oc2=O)CC1,inactive
20,CCNc1nc(N)nc(Oc2ccc(OCC)nn2)n1,inactive
21,CC(=O)Nc1ccc(S(=O)(=O)N2CCN(CCCOc3cc(C)ccc3C)CC2)cc1,inactive
22,CN(c1ccccc1)c1ccc(/C=c2\s/c(=C(/C#N)C(=O)C(C)(C)C)n(Cc3ccco3)c2=O)cc1,36 nM (active)
23,CCOC(=O)c1sc(=S)n2c1[nH]c(=O)c1ccc(C(=O)OC)cc12,inactive

row,Compound,max dye-equivalent concentration
1,CCOP1(=O)C=C(C(C)(C)C)OC1c1ccc(F)cc1 (stereo unspecified),inactive
2,CN(C)CCCNc1c2c(c(C#N)c3nc4ccccc4n13)CCC2,inactive
3,COc1ccc2[nH]c3cc4c(=O)c5cc(OC)ccc5[nH]c4cc3c(=O)c2c1,inactive
4,Cc1ccc(/C(=C/CN2CCCC2)c2ccccn2)cc1,inactive
5,CCOC(=O)C1CCCN(Cc2nc(N)nc(Nc3ccc(C)cc3)n2)C1 (stereo unspecified),inactive
6,CC(C)(O)C#Cc1ccc(C(=O)N2CCC(C(N)=O)(N3CCCCC3)CC2)cc1,inactive
7,O=C(O)c1cscn1,inactive
8,CCOc1ccc2c(c1)cc(CN(C(=O)CC)C1CCCCC1)c1nnnn12,inactive
9,CCN(CCCNC(=O)C1CCN(S(=O)(=O)c2cnc[nH]2)CC1)c1ccccc1,inactive
10,Cc1nc2nc(CSc3nc4ccccc4s3)cc(=O)n2[nH]1,inactive
11,CCC(C(=O)Nc1ncccn1)(C(F)(F)F)C(F)(F)F,inactive
12,CCC(=O)Nc1sc(C(=O)N2CCCCC2)c(C)c1C#N,inactive
13,CCn1c(-c2cc(OC)ccc2OC)csc1=Nc1c(C)n(C)n(-c2ccccc2)c1=O,inactive
14,COc1ccc(S(=O)(=O)NC2(C(F)(F)F)N=C3SCCN3C2=O)cc1 (stereo unspecified),inactive
15,CCc1ccccc1NC(=O)CSc1nnc([C@@H](NC(=O)OC(C)(C)C)C(C)C)o1,inactive
16,COc1ccccc1C(=O)N1CCNC(=O)C1CC(=O)Nc1ccc(Cl)cc1 (stereo unspecified),inactive
17,O=C(Nc1cccnc1)c1noc2c1CCCCC2,inactive
18,CC(=O)NC(Cc1ccc(F)cc1)C(=O)O (stereo unspecified),inactive
19,Cc1ccc(SCc2cc(=O)[nH]c(N3CCCCC3)n2)cc1,inactive
20,CC(C)C[C@H](NC(=O)Nc1cccc(C(F)(F)F)c1)C(=O)O,inactive
21,CC1C=CCC2C(=O)N(c3cccc(C(=O)N4CCCCCC4)c3)C(=O)C12 (stereo unspecified),inactive
22,CN(C)c1ncc2nc(-c3ccc(F)cc3)c(=O)n(Cc3ccc(F)cc3)c2n1,inactive
